Common to all, as to experiment: NCI-60 one-dose screen, 48 h (100 = growth as untreated, 0 = no growth, -100 = all killed)
Conditions in all cases: 10 µM unless noted

Assay [1] has as its system K-562 leukemia.
Assay [2] has as its system MALME-3M melanoma.
In assay [3] the test system is MDA-MB-231 breast.
In assay [4] the test system is RXF 393 renal.
Assay [5] has as its system SF-268 CNS.
For assay [6], the system named is SF-295 CNS.
Assay [7] relates to SF-539 CNS.
Assay [8] concerns UACC-257 melanoma.
Assay [9] relates to M14 melanoma.
In assay [10] the test system is HCT-15 colon.
Assay [11] concerns HT29 colon.
Assay [12] relates to SNB-75 CNS.
The test system of assay [13] is SNB-19 CNS.
For assay [14], the system named is U251 CNS.
Assay [15] deals with PC-3 prostate.
Assay [16] relates to SK-MEL-5 melanoma.
Assay [17] deals with UACC-62 melanoma.
In assay [18] the test system is SK-MEL-28 melanoma.
Assay [19] relates to SK-MEL-2 melanoma.
Assay [20] has as its system LOX IMVI melanoma.

The panel holds about 83,000 compounds, 20% with a hit somewhere; the sample as a whole holds those more often.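 Treatment: one concentration, 48 hours, 96-well format. Scoring: percent growth, with anything below 10 considered active.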 A number with no mark means an inactive call. Activity calls are given as the source filed them.

Turning to `Nc1nc(N)c2c(n1)NC(c1ccc(F)cc1)CC(c1ccc(Nc3nc(NCCO)nc(Nc4ccc(Cl)cc4)n3)cc1)=N2` (configuration not stated), the growth in [1] was 0.513% (active); in [2], -60.4% (active); in assay [3], -75.8% (active); in assay [4], -77.4% (active); in [5] it was 38.7%; in assay [6], 9.06% (active). In addition, the growth in [7] was -78.9% (active); in assay [8] it was 106%; in assay [9], -66.1% (active); in assay [10], -48.3% (active); in assay [11], -52.1% (active); in assay [12], 44.3%. Moreover, the growth in [13] was 8.01% (active); in assay [14] it was -76.6% (active); in assay [15], 22.7%; in assay [16], -81% (active); in [17], 49.8%; in assay [18], -82.9% (active). The growth in [19] was 26.3%.

On to `CC(=NNc1ncnc2ccccc12)c1ccc(S(C)(=O)=O)cc1`, for which the growth in assay [1] was 96.9%; in assay [2] it was 98.3%; in [3], 93%; in assay [4], 114%; in [5], 108%; in [6], 97.1%. Further, the growth in assay [7] is 97.6%; in assay [8], 108%; in assay [9], 92.5%; in assay [10], 96.5%; in assay [11], 112%; in assay [12] it was 103%. In addition, the growth in assay [13] was 97.6%; in [14], 117%; in assay [15], 87.9%; in assay [16], 101%; in assay [17], 96.1%; in [18], 113%. The growth in assay [19] was 112%.

Regarding `COc1ccc(/C=C2\SC(=Nc3cc(C)[nH]n3)NC2=O)cc1`, the growth was 101% in assay [1]; 89.6% in assay [2]; 95.4% in [3]; 80.7% in assay [4]; 95.8% in assay [5]; 86.3% in assay [6]. The growth in assay [7] is 95.8%; in assay [8] it was 98.7%; in [9], 98.1%; in assay [10], 84.2%; in assay [11] it was 107%; in [12], 95.2%. The growth in assay [13] was 90.8%; in assay [14], 98.1%; in assay [15], 81%; in assay [16], 95.7%; in [17], 90.6%; in [18], 85%. For the same compound, the growth in assay [19] is 121%.

Consider `COc1cc(/C=C/C(=O)c2ccc(Cl)cc2)ccc1Oc1nc(NCCO)nc(N2CCOCC2)n1`, for which the growth in assay [1] was 35.9%; in assay [2], 93.5%; in [3], 104%; in assay [4], 97.8%; in assay [5] it was 97.6%; in assay [6], 101%. In addition, the growth is 95.9% in assay [7]; 114% in [8]; 98.7% in assay [9]; 98.2% in assay [10]; 111% in [11]; 97.8% in [12]. The growth is 99.3% in assay [13]; 94% in assay [14]; 95.3% in [15]; 99.7% in assay [16]; 93.9% in assay [17]; 108% in [18]. In assay [19], the growth is 99.7%.

As for `O=C1Nc2ccccc2Oc2ccc(S(=O)(=O)CC3CO3)cc21` (configuration not stated), the growth in [1] is 18%; in [2], 87.7%; in [3], 48.4%; in assay [4], 58.1%; in assay [5], 80.2%; in [6] it was 66.3%. For the same compound, the growth in assay [7] was 69.7%; in [8] it was 65%; in assay [9], 57.5%; in assay [10], 21.2%; in assay [11], 58.8%; in assay [12] it was 90.6%. In addition, the growth in [13] is 96.9%; in assay [14], 77.6%; in [15], 62.3%; in assay [16], 90%; in assay [20], 29.5%; in [18], 64.1%. Also, the growth in assay [19] is 85.5%.

Turning to `N#Cc1nc(-c2ccccc2)oc1N1CCC(CO)C1` (configuration not stated), the growth in assay [1] is 114%; in assay [2], 94.3%; in assay [3], 101%; in assay [4], 100%; in [5], 97.7%; in assay [6], 105%. The growth in assay [7] is 93.9%; in assay [8], 105%; in assay [9], 106%; in [10] it was 104%; in assay [11], 107%; in assay [12] it was 89%. Moreover, the growth is 93.3% in assay [13]; 105% in assay [14]; 107% in [15]; 106% in [16]; 88.2% in assay [20]; 103% in [18]. In addition, the growth in assay [19] is 127%.

`N#Cc1nc(-c2ccccc2)oc1S(N)(=O)=O`: the growth is 21.5% in assay [1]; 64.9% in [2]; 47.9% in assay [3]; 45.8% in assay [4]; 110% in [5]; 101% in [6]. Further, the growth was 36.8% in assay [7]; 78.3% in assay [8]; 40.7% in assay [9]; 27.1% in assay [10]; 43.8% in assay [11]; 91.7% in assay [12]. Moreover, the growth in [13] is 95.3%; in [14] it was 92.6%; in [15], 81.4%; in assay [16], 76.2%; in [20] it was 10.5%; in [18], 69.5%. In [19], the growth is 84.9%.

For `NS(=O)(=O)c1cccc(Nc2nc(SCC(=O)c3ccc(Br)cc3)nc3ccccc23)c1`, the growth in assay [1] is 44.7%; in [2], 54.7%; in [3], 64.5%; in [4] it was 24.5%; in [5] it was 32.8%; in assay [6] it was 17.4%. Further, the growth was 72% in [7]; 96.1% in assay [8]; 80.2% in assay [9]; 67.4% in [10]; 90.2% in assay [11]; 10.9% in assay [12]. Further, the growth in [13] was 35.3%; in assay [14], 59.7%; in assay [15], 36.5%; in [16] it was 58.7%; in assay [17] it was 59.1%; in assay [18], 84.4%. Besides, the growth in [19] was 89.9%.

These data come from PubChem BioAssay (NCI).
